# Data published in PubChem BioAssay (Tox21).
# Records with an inconclusive call do not appear. Where a call stands in place of a potency, no number is given. Activity calls are given as the source filed them. Calls come from the whole dose curve; as a rule, active = well fitted cell-killing curve with a large enough effect in the repeat runs; inconclusive = weak or mixed curves, or effect the other way; inactive = flat fitted curve, though single readings scatter.
# Assay: qHTS RealTime-Glo MT Cell Viability Assay in HEK293 cells - 24 hour (AID 1224886); note: top concentration of the series differs between compounds; nearly all actives have a fitted effect of over 50% in size
# Settings: RealTime-Glo luminescence; series mostly up to 76.8 µM
# From the text: National Center for Advancing Translational Sciences [NCATS]
# NIH Chemical Genomics Center [NCGC]
# U.S. Environmental Protection Agency [EPA]
# National Institutes of Environmental Health Sciences [NIEHS]
# National Toxicology Program [NTP]
# U.S. Food and Drug Administration [FDA]
# Measure of cell viability is critical in the cell-base assay. Analysis of cell viability is necessary for the characterization of cell responses to cytotoxic drugs and environmental stress. A RealTime-Glo MT Cell Viability Assay to monitor cell viability in real time of continues cell culture during 40 hours of compound treatment was used to screen Tox21 10K library compounds in Hek293 cells. The RealTime-Glo MT Cell Viability Assay is a nonlytic, homogeneous, bioluminescent method to measure cell viability in real time using a simple, plate-based method. The assay involves adding NanoLuc luciferase and a cell-permeant prosubstrate to cells in culture. Viable cells reduce the proprietary prosubstrate to generate a substrate for NanoLuc luciferase. This substrate diffuses from cells into the surrounding culture medium, where it is rapidly used by the NanoLuc Enzyme to produce a luminescent signal. The signal correlates with the number of viable cells, making the assay well suited for cytotoxicity studies.
# Tox21 Assay Protocol Summary:
# The mixture of Hek293 cell suspension and reagents were dispensed at 600cells/6 ul/well in 1536-well tissue culture treated black solid bottom plates using a Multidrop dispenser. After the assay plates were incubated at a 37 C/5% CO2 incubator for 5 hours, 23 nL of compounds dissolved in DMSO, positive and negative controls was transferred to the assay plate by a pintool work station. The plates were incubated at 37 C for 40 hours. The luminescence intensity were measured at 0h, 8h, 16h, 24h, 32h and 40h time points using ViewLux plate reader during compound treatment.
row,SMILES,Potency
1,O=C(O)CCCCC1CCSS1 (stereo not given),inactive
2,CCCCCCCCCCCCCCCCCC(=O)OCC(O)CO (stereo not given),inactive
3,CCCCOCCOCCOC(C)=O,inactive
4,NC(=O)N1c2ccccc2C=Cc2ccccc21,inactive
5,COc1ccccc1NC(=O)CC(C)=O,inactive
6,C[C@]12CC[C@@H]3c4ccc(O)cc4CC[C@H]3[C@@H]1CCC2=O,inactive
7,COCC(C)N (stereo not given),inactive
8,C[C@]12C=CC(=O)C=C1CC[C@@H]1[C@@H]2C(=O)C[C@@]2(C)[C@H]1CC[C@]2(O)C(=O)CO,inactive
9,CN(C)Cc1cc(CN(C)C)c(O)c(CN(C)C)c1,inactive
10,O=c1cc[nH]c(=O)[nH]1,inactive
11,COc1cc(O)c(C(=O)c2ccccc2)cc1S(=O)(=O)O,inactive
12,Nc1cccc(N)c1,inactive
13,CCOCCO,inactive
14,C=CCOC(=O)CC(C)C,inactive
15,O=C(OCc1ccccc1)c1ccccc1,inactive
16,COC(=O)C1CCC(C(=O)OC)CC1 (stereo not given),inactive
17,Cn1cnc2c1c(=O)[nH]c(=O)n2C,inactive
18,COc1ccccc1O,inactive
19,CC(=O)OC/C=C(C)/C=C/C=C(C)/C=C/C1=C(C)CCCC1(C)C,inactive
20,CCN1CCCC1=O,inactive

row,SMILES,Potency
1,NC(N)=NC(N)=NCCc1ccccc1,inactive
2,NC(=O)N/N=C/c1ccc([N+](=O)[O-])o1,inactive
3,N[C@@H](Cc1c[nH]c2ccc(O)cc12)C(=O)O,inactive
4,COc1ccc(O)cc1,inactive
5,Cc1cccc2ccccc12,inactive
6,CCOC(=O)C(C)(C)Oc1ccc(Cl)cc1,inactive
7,CCCCOCCOCCSC#N,inactive
8,CN/C(=C\[N+](=O)[O-])NCCSCc1ccc(CN(C)C)o1,inactive
9,CCn1cc(C(=O)O)c(=O)c2ccc(C)nc21,inactive
10,CC(C)CC(C)CC(O)CC(C)C (stereo not given),inactive
11,CCCCOC(=O)CCCCCCCCC(=O)OCCCC,inactive
12,CC(C)=CCC/C(C)=C/CO,inactive
13,O=C(O)Cc1cccc2ccccc12,inactive
14,C=C(C)OC(C)=O,inactive
15,N[C@@H](Cc1c[nH]c2ccccc12)C(=O)O,inactive
16,CCCCCCCC(=O)OCC(O)CO (stereo not given),inactive
17,c1ccc2[nH]c(-c3cscn3)nc2c1,inactive
18,O=C1CCCCCN1,inactive
19,CN(C)C=O,inactive
20,CC1(C)O[C@@H]2[C@@H](CO[C@@]3(COS(N)(=O)=O)OC(C)(C)O[C@@H]23)O1,inactive
